ssDAF-12 act: activators of S. stercoralis DAF-12 nuclear receptor. HEK293 ssDAF-12/GRIP1 lit1-tk-luc reporter, luminescence; % of 3 µM dafachronic acid response. activation, % at 6.8 µM. hit rate 1% among 370,000. AID 652126;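 active = activation above the mean over all tested compounds plus 3 SD, cut at about 0.9% in these data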;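 also: 0% = DMSO-only wells and 100% = 3 µM delta7-dafachronic acid wells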
DAX1 inh-1: inhibitors of DAX1 repression of SF-1 activated StAR promoter; AID 652010; HEK293T StAR-luciferase reporter, SF-1/DAX-1 repression relief; hit rate 1.1% among 370,000; inhibition, % at 6.8 µM;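 active = inhibition above the mean over all tested compounds plus 3 SD, cut at about 3.6% in these data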;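 also: 0% = DAX-1 cells with DMSO and 100% = cells lacking DAX-1 with DMSO; higher inhibition means more luminescence from relief of DAX-1 repression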
hcDAF-12 act: activators of H. contortus DAF-12 nuclear receptor. HEK293 hcDAF-12 lit1-tk-luc reporter, luminescence; 0% DMSO, 100% Δ7-dafachronic acid. activation, % at 6.8 µM. hit rate 1.4% among 370,000. AID 652067;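 active = activation above the mean of all tested compounds plus 3 SD, cut at about 5.5% in these data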;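 also: 100% = response to 3 µM Δ7-dafachronic acid high control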
hgDAF12 agonist: activates the H. glycines DAF-12 receptor ligand-binding domain | AID 687014 | hit rate 1.8% among 370,000 | HEK293 GAL4-hgDAF12 UAS-luciferase reporter, agonist luminescence; normalized to butyrate control | activation, % at 6.8 µM;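 active = activation above a cutoff set at the mean of all screened compounds plus 3 SD, cut at about 10% in these data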;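 also: 0% = DMSO wells and 100% = sodium butyrate wells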
DAX1 inh-2: inhibitors of human orphan nuclear receptor DAX1 (NR0B1); HEK293 Gal4-DAX1 luciferase reporter, luminescence; inhibition, % at 6.75 µM; hit rate 0.99% among 340,000; AID 504766;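 active = inhibition above the mean over all tested compounds plus 3 SD, cut at about 4.2% in these data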;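 also: 0% = DAX1-transfected cells with DMSO and 100% = empty-vector control cells with DMSO; inhibition shows as a rise in luminescence from relieved DAX1 repression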
Target sequence (P51843 207-470 limits assumed): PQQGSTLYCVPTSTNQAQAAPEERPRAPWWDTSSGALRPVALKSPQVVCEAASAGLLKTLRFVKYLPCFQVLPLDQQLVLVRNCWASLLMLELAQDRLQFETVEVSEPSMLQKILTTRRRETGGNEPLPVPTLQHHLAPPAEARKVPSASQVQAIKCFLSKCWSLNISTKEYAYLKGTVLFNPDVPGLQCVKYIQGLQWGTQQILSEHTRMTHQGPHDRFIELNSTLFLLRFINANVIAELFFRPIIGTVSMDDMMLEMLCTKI
hgDAF12 ag: confirmation of H. glycines DAF-12 agonists; shares compounds with hgDAF12 agonist; HEK293 GAL4-hgDAF12 luciferase reporter, agonist mode; percent of butyrate response; activation, % at 6.8 µM; hit rate 80% among 3,300; AID 743050;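 active = mean activation over triplicate wells above the hit cutoff derived from the earlier primary screen, cut at about 11% in these data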;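 also: 0% = DMSO low control and 100% = 2 mM sodium butyrate high control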
LXRb DAF12 ctr: LXR-beta agonism as DAF-12 counter-screen; shares compounds with hgDAF12 agonist; AID 743051; HEK293 Gal4-LXR luciferase reporter, 24 h; activation, % at 6.8 µM; 3,300 tested, under 10 active;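 active = mean activation of the triplicate above a set limit carried over from the primary screen, none filed active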
* hit, by the source's call; . = not tested or not shown. The list is not random: actives were taken first. Their share in the collection is about 4.1%.

SMILES	ssDAF-12 act	DAX1 inh-1	hcDAF-12 act	hgDAF12 agonist	DAX1 inh-2	hgDAF12 ag	LXRb DAF12 ctr
COc1cc(/C(C)=N/N2CCN(c3ccccc3OC)CC2)ccc1O	0	0	0	2	2	.	.
COc1ccccc1OCc1cc(-c2ccccc2)no1	-1	3.6*	5.7*	14*	2	11*	1
CC1=CC(c2ccc(Cl)cc2)n2nc(NC(=O)c3ccccc3)nc2N1 (stereo unspecified)	-1	0	0	-1	0	.	.
O=C1CCC[C@H]2C[C@H](NCc3cccs3)CC[C@]23CCCN13	-2	.	-1	-1	.	.	.
CCc1ccc(-c2csc(NC(=O)Oc3ccccc3)n2)cc1	0	3	1	15*	1	6	0
Cc1nc2ccccc2c(=O)n1N	-1	1	-1	0	1	.	.
O=C(O)c1ccc2c(c1)C(=O)N(c1cccc(-c3nc4ccccc4s3)c1)C2=O	-1	1	0	16*	1	3	0
O=C(c1ccccc1)c1cnc(-c2ccccc2)s1	0	3	3	16*	9.3*	18*	1
O=C(N/N=C\c1cccc(Cl)c1)c1n[nH]c2c1CCCC2	-1	3	2	14*	1	11*	1
COc1ccc(-c2cc(NC(=O)Cc3c[nH]c4ccccc34)ccc2Nc2cccnc2)c(OC)c1	-1	-1	1	-2	.	.	.
COc1ccc(OCCCSc2ncccn2)cc1	0	0	3	14*	1	11*	0
O=C(COC(=O)c1ccc(OC(F)F)cc1)NCC1CCCO1 (stereo unspecified)	-1	-2	-1	4	1	.	.
NCC12CC3CC(C1)CC(c1ccc(Br)cc1)(C3)C2	-1	-1	-2	0	0	.	.
O=C(O)c1ccc(N=Nc2c(O)[nH]c3cc(Cl)ccc23)cc1	0	3.7*	5	17*	6.4*	19*	1
Cc1cc(-c2cc(NC(=O)Cc3c[nH]c4ccccc34)ccc2N(C)c2cccnc2)ccc1F	0	0	-1	-1	.	.	.
O=C(CNC(=O)c1cccs1)c1ccc(Cl)cc1	1	2	5	15*	1	17*	1
CC(Oc1ccc(Br)cc1)C(=O)N1CCc2ccccc21 (stereo unspecified)	-1	-1	-1	1	0	.	.
O=C(Cn1c(=O)c(=O)n(Cc2ccccc2)c2ccc(Cl)cc21)Nc1cccc(F)c1	0	0	-1	26*	1	0	0
CCN(CC)c1ccc(N=Nc2ncn[nH]2)cc1	0	2	4	15*	.	10	0
CCOC(=O)C1(Cc2ccccc2Cl)CCN(C(=O)c2cnccn2)CC1	0	2	1	16*	2	11*	0
C[C@H]1COc2cc(Br)ccc2S(=O)(=O)N1Cc1cn(Cc2ccco2)nn1	0	0	-3	-2	.	.	.
O=C(c1ccc(Cl)cc1)c1cnc(-c2ccc(Cl)cc2)s1	-1	0	0	1	0	.	.
O=C(Nc1ccc(NC(=O)C2CCCCC2)cn1)c1ccco1	0	4.3*	6.4*	16*	-1	11*	1
CCCC1NC(=O)c2cc3ccccc3cc2-n2c1nc1ccc(C)cc1c2=O (stereo unspecified)	0	2	1	0	2	.	.
CCS(=O)(=O)c1ccc(C=NNc2nc3ccccc3o2)cc1	0	3	4	21*	2	15*	1
SMILES	ssDAF-12 act	DAX1 inh-1	hcDAF-12 act	hgDAF12 agonist	DAX1 inh-2	hgDAF12 ag	LXRb DAF12 ctr
O=C(N/N=C/c1cccc(NC(=O)c2ccc(Cl)cc2)c1)c1ccc(O)cc1	-1	1	0	8	-3	.	.
Cc1cccc(OCCCC(=O)Nc2nc3ccccc3[nH]2)c1	-1	0	0	14*	-1	7	0
CCCCC(=O)N1CCCC(c2nc(-c3cccc(OC)c3)no2)C1 (stereo unspecified)	-1	2	1	15*	2	6	0
O=C(NCCc1c[nH]c2ccccc12)OCc1cn(-c2cccc(C(F)(F)F)c2)nn1	-1	0	1	1	.	.	.
O=C(Nc1ccc(N2CCCCCC2)cc1)c1ccccc1Cl	1	1	1	17*	2	19*	1
COc1ccc(Cc2nnc(SCC(=O)c3ccc(OC)cc3)o2)cc1	-1	-1	-3	-1	-1	.	.
O=C(N/N=C/c1ccccn1)c1c[nH]c2ccccc12	0	1	4	15*	3	13*	1
CS/C(N)=N/N=C/c1c(O)ccc2ccccc12	1.0*	2	5	19*	0	13*	0
CN=c1sc(C(=O)Nc2cccc(Cl)c2)cc(=O)n1C	-1	-1	-1	3	-2	.	.
CCOc1ccc(C(=O)Nc2ccc(C(F)(F)F)n(C)c2=O)cc1	-2	0	-1	-2	2	.	.
COCOCCn1cc(CN2CCS(=O)(=O)N(Cc3ccc(-c4ccc(F)nc4)cc3)C(C)C2=O)nn1 (stereo unspecified)	-1	1	0	-2	0	.	.
COc1ccc(S[C@]2(C(=O)NC(C)C)CC(=O)N[C@@H]2c2ccc(OC)cc2)cc1	-1	0	1	0	.	.	.
CC(/C=N/NC(=O)Cc1cccs1)=C\c1ccco1	-1	1	2	4	0	.	.
O=C(OC12CCCN(C1)/C(=C/c1ccc(Cl)cc1)C2)c1ccno1 (stereo unspecified)	0	0	-2	-1	.	.	.
COC(=O)[C@]12C[C@H](CC(=O)NCCC(C)C)C(=O)N(Cc3ccco3)C1=C[C@H](C1CCCC1)O[C@@H]2C	-1	0	-2	0	.	.	.
O=S(=O)(Nc1nccs1)c1cnc(Cl)c(Br)c1	-1	1	5	0	1	.	.
COC(=O)[C@]12C[C@H](CC(=O)N3CCN(C(=O)C4CC4)CC3)C(=O)N(CCc3ccc(OC)c(OC)c3)C1=C[C@H](C(C)(C)C)O[C@@H]2C	-1	0	-1	-2	.	.	.
CC1CCCCN1CCCNC(=O)c1ccc2nc(N3CCCCC3)sc2c1 (stereo unspecified)	1.4*	4.0*	3	14*	1	12*	0
O=C(Nc1ccc([N+](=O)[O-])cc1)Nc1ccc2c(c1)OCCO2	0	0	3	17*	3	20*	1
COC(=O)C1=C(C)N(Cc2ccc(C(F)(F)F)cc2)C(=NCc2ccccc2)NC1c1ccc(C(F)(F)F)cc1 (stereo unspecified)	-1	1	2	2	.	.	.
O=C(COC(=O)c1cc2ccccc2oc1=O)Nc1ccc(F)cc1F	0	2	5	17*	0	16*	1
C=CS(=O)(=O)N(C(=C)C(=O)OC)S(C)(=O)=O	-1	1	-1	-2	.	.	.

Screens (PubChem)
